The numbers were not newly measured in PubChem BioAssay AID977611, which cites them from elsewhere.

What is called Kd is the concentration at which binding is half-saturated.

A short description of the series: PubChem AID 977611. The following applies: PDB protein-ligand complexes, literature Kd.

In all, about 3,900 compounds went through this assay and about 3,900 (100%) were called active. Cut-off not given; nearly all actives show Kd up to about 4200 µM. So high a share suggests a set chosen from earlier hits. Some of the results follow. Where a SMILES comes first, the peptide text is derived from it. Square brackets hold non-standard residues; d marks the D form. Peptide text beside a SMILES is read from it. [ ]: non-standard residue; d: D form. Orn(CH(NH2)2) = NC(N)NCCC[C@H](N)C(=O)O

As for `NC(=O)C1=CN([C@H]2O[C@H](CO[P+](O)(O)O[P+](O)(O)OC[C@H]3O[C@@H](n4cnc5c(N)ncnc54)[C@H](O)[C@@H]3O)[C@@H](O)[C@H]2O)C=CC1`, the dissociation constant Kd (protein: Redox-sensing transcriptional repressor rex, PDB entry 3wgg) is 39.9 µM (active). As for `Nc1ncnc2c1ncn2[C@@H]1O[C@H](CO[P+](O)(O)O[P+](O)(O)OC[C@H]2O[C@H](O)[C@H](O)[C@@H]2O)[C@@H](O)[C@H]1O`, the Kd runs as follows: (protein: Poly [ADP-ribose] polymerase 14 MACRO DOMAIN 1, PDB entry 3q6z) 192 µM (active); (protein: Poly [ADP-ribose] polymerase 14 MACRO DOMAIN 1 and 2, PDB entry 3vfq) 6.4 µM (active); (protein: Poly [ADP-ribose] polymerase 14 MACRO DOMAIN 2, PDB entry 3q71) 6 µM (active); (protein: Poly [ADP-ribose] polymerase 14 MACRO DOMAIN 3, PDB entry 4abk) 1.9 µM (active).

In the case of `Nc1ncnc2c1ncn2[C@@H]1O[C@H](CO[P+](O)(O)O[P+](O)(O)O[P+](O)(O)O[P+](O)(O)O[P+](O)(O)OC[C@H]2O[C@@H](n3cnc4c(N)ncnc43)[C@H](O)[C@@H]2O)[C@@H](O)[C@H]1O`, the Kd (protein: Adenylate kinase, PDB entry 4w5j) is 0.057 µM (active). Take `C[C@H](NC(=O)[C@H](Cc1c[nH]c2ccccc12)NC(=O)[C@H](CC(N)=O)NC(=O)[C@@H](N)CC(N)=O)C(=O)N[C@@H](CC(=O)O)C(=O)N[C@@H](Cc1ccccc1)C(=O)N[C@@H](CO)C(=O)N[C@@H](CO)C(=O)N[C@H](C(=O)N[C@@H](Cc1c[nH]c2ccccc12)C(=O)N1CCC[C@H]1C(=O)O)[C@@H](C)O` (H-NNWADFSSTWP-OH): the Kd (protein: Adaptor protein complex AP-2, subunit beta-1, PDB entry 3hs9) was 0.49 µM (active).

`CC(=O)N1CCC[C@H]1C(=O)N[C@@H](Cc1c[nH]c2ccccc12)C(=O)N[C@@H](C)C(=O)N[C@H](C(=O)N[C@@H](CS)C(=O)N[C@@H](CC(=O)O)C(=O)N[C@@H](CO)C(N)=O)[C@@H](C)O`: the Kd (protein: Thiol:disulfide interchange protein DsbAC30S, PDB entry 4od7) is 8.3 µM (active). As for H-PDVSSSTA-OH, the Kd (protein: Speckle-type POZ protein, SPOPMATH, PDB entry 3ivq) was 76.1 µM (active). Regarding H-PHGGSWGQP-OH, the Kd (protein: POM2 Fab, PDB entry 4j8r) was 0.02 µM (active).

Consider `NCCCC[C@H](NC(=O)[C@H](CO)NC(=O)[C@@H]1CCCN1)C(=O)N[C@@H](CCCCN)C(=O)N[C@@H](CCCNC(N)N)C(=O)N[C@@H](CCCCN)C(=O)N[C@@H](CCCNC(N)N)C(=O)N[C@@H](CO)C(=O)N[C@@H](CCCNC(N)N)C(=O)N[C@@H](Cc1c[nH]c2ccccc12)C(=O)N[C@@H](CC(N)=O)C(=O)N[C@@H](CCC(N)=O)C(=O)N[C@@H](CC(=O)O)C(=O)O` (H-PSKK[Orn(CH(NH2)2)]K[Orn(CH(NH2)2)]S[Orn(CH(NH2)2)]WNQD-OH), for which the Kd (protein: the C-terminal RRM (RRM3) of human U2AF65, PDB entry 1opi) is 0.05 µM (active). Turning to H-PDWDFN-NH2, the Kd (protein: AP-1 COMPLEX SUBUNIT GAMMA-LIKE 2, PDB entry 3zhf) is 120 µM (active). On to `C[C@H](NC(=O)[C@H](Cc1c[nH]c2ccccc12)NC(=O)[C@H](CC(N)=O)NC(=O)[C@H](CC(N)=O)NC(=O)[C@@H]1CCCN1)C(=O)N[C@@H](CC(=O)O)C(=O)N[C@@H](Cc1ccccc1)C(=O)N[C@@H](CO)C(=O)N[C@@H](CO)C(=O)N[C@H](C(=O)N[C@@H](Cc1c[nH]c2ccccc12)C(=O)N1CCC[C@H]1C(=O)O)[C@@H](C)O` (H-PNNWADFSSTWP-OH), for which, where the note is “protein: Adaptor protein complex AP-2, alpha 2 subunit, PDB entry 3hs8”, the dissociation constant (Kd) was 5 µM (active).

For the molecule `CCCCCCCC(=O)OC[C@H](CO[P+](O)(O)OC[C@H](N)C(=O)O)OC(=O)CCCCCCC`, the Kd (protein: Matrix protein p17, PDB entry 2lyb) was 35 µM (active).

For the molecule `CCCCCCCC(=O)OC[C@H](CO[P+](O)(O)OCC[N+](C)(C)C)OC(=O)CCCCCCC`, where the note is “protein: Matrix protein p17, PDB entry 2lya”, the Kd was 65 µM (active). Consider `CC(C)C[C@H](CNC(=O)Cc1c[nH]c2ccccc12)Cc1ccc2c(c1C(=O)O)OCO2`, for which the Kd (protein: HIV integrase, PDB entry 4cjq) is 256 µM (active).

For the molecule `CC(C)C[C@H](CNC(=O)c1ccncc1)Cc1ccc2c(c1C(=O)O)OCO2`, the Kd (protein: HIV INTEGRASE, PDB entry 4cj4) was 432 µM (active).

As to `CC(C)C[C@H](CNC(=O)CCCN)Cc1ccc2c(c1C(=O)O)OCO2`, under “protein: HIV integrase, PDB entry 4ck3”, the dissociation constant (Kd) was 268 µM (active).

On to `CC(C)C[C@H](CNC(=O)c1cccnc1)Cc1ccc2c(c1C(=O)O)OCO2`, for which the Kd (protein: HIV integrase, PDB entry 4cjp) was 481 µM (active). For the molecule `NC(=O)CC[C@H](NC(=O)c1ccc(O[C@@H]2O[C@H](CO)[C@H](O)[C@H](O)[C@H]2O)cc1)C(=O)N[C@@H](CCCNC(N)N)C(=O)N[C@@H](CO)C(N)=O`, under “protein: PA-I galactophilic lectin, PDB entry 4lkd”, the Kd is 4.5 µM (active).

`NCCCC[C@H](NC(=O)[C@H](Cc1c[nH]c2ccccc12)NC(=O)c1ccc(O[C@@H]2O[C@H](CO)[C@H](O)[C@H](O)[C@H]2O)cc1)C(=O)N[C@@H](Cc1ccc(O)cc1)C(N)=O`: the Kd (protein: PA-I galactophilic lectin, PDB entry 4lkf) is 4.3 µM (active). On to `NC(=O)CNC(=O)[C@H](Cc1c[nH]c2ccccc12)NC(=O)c1ccc(O[C@@H]2O[C@H](CO)[C@H](O)[C@H](O)[C@H]2O)cc1`, for which, under “protein: PA-I galactophilic lectin, PDB entry 4lke”, the Kd was 4.3 µM (active). As for `CC[C@H](C)[C@H](NC(=O)[C@@H]1CCCN1C(=O)[C@H](CCCNC(N)N)NC(=O)[C@@H]1CCCN1C(=O)[C@@H]1CCCN1)C(=O)N[C@@H](Cc1ccc(O)cc1)C(=O)N[C@@H](CC(N)=O)C(=O)O` (H-PP[Orn(CH(NH2)2)]PIYN-OH), where the note is “protein: Chaperone protein DnaK, PDB entry 4ezq”, the Kd is 6.3 µM (active). For `CC[C@H](C)[C@H](NC(=O)[C@H](CO)NC(=O)[C@H](CCCCN)NC(=O)[C@@H](NC(=O)[C@H](Cc1cnc[nH]1)NC(=O)[C@H](CCC(=O)O)NC(=O)[C@@H]1CCCN1C(=O)[C@H](CCCNC(N)N)NC(=O)[C@@H]1CCCN1C(=O)[C@H](C)NC(=O)[C@@H](NC(=O)[C@@H](NC(=O)[C@@H]1CCCN1C(=O)[C@@H]1CCCN1)C(C)C)[C@@H](C)CC)[C@@H](C)O)C(=O)N[C@@H](Cc1ccc(O)cc1)C(=O)N[C@H](C(=O)N[C@@H](CCCNC(N)N)C(=O)N[C@@H](CO)C(=O)O)[C@@H](C)O` (H-PPVIAP[Orn(CH(NH2)2)]PEHTKSIYT[Orn(CH(NH2)2)]S-OH), where the note is “protein: the SH3 Domain of ?PIX, PDB entry 2df6”, the Kd was 1.05 µM (active). With `CC[C@H](C)[C@H](NC(=O)[C@@H](NC(=O)[C@@H]1CCCN1C(=O)[C@H](CCCNC(N)N)NC(=O)[C@H](CCCNC(N)N)NC(=O)[C@@H]1CCCN1)C(C)C)C(=O)N[C@@H](CCSC)C(=O)N[C@@H](CCCNC(N)N)C(N)=O` (H-P[Orn(CH(NH2)2)][Orn(CH(NH2)2)]PVIM[Orn(CH(NH2)2)]-NH2), the Kd (protein: Chaperone protein DnaK, PDB entry 4ezt) is 7.4 µM (active). For `CC(C)C[C@H](NC(=O)[C@H](Cc1ccc(O)cc1)NC(=O)[C@@H]1CCCN1C(=O)[C@@H]1CCCN1)C(=O)N1CCC[C@H]1C(=O)N[C@@H](CCCNC(N)N)C(=O)N1CCC[C@H]1C(=O)N[C@@H](CCCNC(N)N)C(=O)O` (H-PPYLP[Orn(CH(NH2)2)]P[Orn(CH(NH2)2)]-OH), the Kd (protein: Chaperone protein DnaK, PDB entry 4ezo) is 0.3 µM (active).
